# PLK1 PBD block – qHTS for Inhibitors of PLK1-PDB (polo-like kinase 1 - polo-box domain): Primary Screen | 2.8% of 360,000 active | AID 720504, 2013 | Potency, µM, for the others: max response, negative = inhibition, hits mostly inhibitors | Plk1 PBD binding of FITC phosphopeptide, fluorescence polarization | Serine/threonine-protein kinase PLK1 (Homo sapiens), P53350; note: potency is the fitted concentration of half-maximal effect; series mostly up to about 57 µM; % is set by controls: 0 for no effect and ±100 for the full control effect; nearly all actives have a fitted effect of over 65% in size
# G9a inh – qHTS Assay for Inhibitors of Histone Lysine Methyltransferase G9a. 8.8% of 350,000 active. Histone-lysine N-methyltransferase EHMT2 (Homo sapiens), Q96KQ7. G9a H3K9 monomethylation, AlphaScreen, 2 h. Potency, µM (series often up to 102 µM), without a hit: top-dose activity, negative = inhibition, actives largely listed as inhibitors; note: potency is the fitted concentration of half-maximal effect; % is set by controls: 0 for no effect and ±100 for the full control effect; nearly all actives have a fitted effect of over 75% in size
# Target sequence (Q96KQ7 913-1193 limits assumed): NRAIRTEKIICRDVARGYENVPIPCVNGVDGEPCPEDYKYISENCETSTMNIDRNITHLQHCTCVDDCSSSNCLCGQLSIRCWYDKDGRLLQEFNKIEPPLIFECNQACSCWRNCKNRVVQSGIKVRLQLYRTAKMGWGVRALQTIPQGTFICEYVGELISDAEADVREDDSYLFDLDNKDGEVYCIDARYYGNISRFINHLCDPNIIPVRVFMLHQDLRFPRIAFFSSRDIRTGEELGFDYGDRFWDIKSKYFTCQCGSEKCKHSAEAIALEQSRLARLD
#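 Step 1: enzyme (final 20 nM) with compound, 15 min RT. Step 2: substrate peptide 500 nM and SAM 20 uM, 2 h RT. Step 3: anti-H3K9me1 antibody and AlphaScreen beads, 10 min, then plate read.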
# BAZ2B block – qHTS Assay for Inhibitors of BAZ2B; Bromodomain adjacent to zinc finger domain protein 2B (Homo sapiens), Q9UIF8; AlphaScreen BAZ2B-H3K14Ac peptide displacement; Potency, µM (titrated, usually from 114 µM), for the others: top-dose activity change, negative = inhibition, actives largely listed as inhibitors; 4.4% of 360,000 active; note: potency is the fitted concentration of half-maximal effect; % is set by controls: 0 for no effect and ±100 for the full control effect; nearly all actives have a fitted effect of over 60% in size
#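 BAZ2B (50 nM) with biotin-H3(5-23)K14Ac peptide (50 nM) in PBS pH 7.4, 0.01% Tween-20, preformed 30 min, then compound 30 min at room temperature; top concentration 110uM. AlphaScreen streptavidin donor/nickel chelate acceptor beads (10 ug/mL final), 20 min dark, signal read.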
# HP1b chromo inh – HTS for Inhibitors of HP1-beta Chromodomain Interactions with Methylated Histone Tails; Chromobox protein homolog 1 (Homo sapiens), P83916; AlphaScreen HP1-beta / biotin-H3K9me3 peptide binding; Potency, µM (top dose mostly 114 µM), inactives show at the top dose activity change, negative = inhibition, hits mostly inhibitors; 0.56% of 390,000 active; note: potency is the fitted concentration of half-maximal effect; nearly all actives have a fitted effect of over 70% in size
# Target sequence (P83916 whole entry, looked up): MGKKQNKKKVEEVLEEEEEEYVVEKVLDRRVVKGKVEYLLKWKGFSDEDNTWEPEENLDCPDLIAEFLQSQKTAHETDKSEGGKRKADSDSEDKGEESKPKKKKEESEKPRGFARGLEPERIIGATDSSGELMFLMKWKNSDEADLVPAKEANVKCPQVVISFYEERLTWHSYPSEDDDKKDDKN
#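 HP1-beta protein (50 nM final) preincubated 30 min at room temperature with biotinylated H3(1-18)K9me3 peptide (50 nM) in PBS pH 7.4, 0.01% Tween-20, then compound added for 30 min. AlphaScreen streptavidin donor/nickel chelate acceptor beads (10 ug/mL final), 30 min dark, luminescence read.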
# PI5P4Ka inh – qHTS for Inhibitors of phosphatidylinositol 5-phosphate 4-kinase (PI5P4K); AID 652105, 2013; Phosphatidylinositol 5-phosphate 4-kinase type-2 alpha (Homo sapiens), P48426; PI5P4Kalpha enzyme, ADP-Glo luminescence, 60 min; hits give low values; 1.2% of 330,000 active; max response, %; active = max response of -50% or lower; inconclusive = between -30% and -50%; inactive = -30% or higher; note: value at the top dose of about 77 µM; % is set by controls: 0 for no effect and ±100 for the full control effect
#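 PI5P4Kalpha ADP-Glo assay; 5 microM ATP final; 60 min RT reaction; HEPES pH 7.4/EGTA/CHAPS, 5% DMSO; controls lacking substrate or enzyme; luminescent end-point.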
# JMJD2A Tudor inh – qHTS Assay for Inhibitors of JMJD2A-Tudor Domain; Lysine-specific demethylase 4A (Homo sapiens), O75164; AlphaScreen JMJD2A-Tudor / H3K4me3 peptide binding; Potency, µM (doses to about 114 µM), inactives show at the highest dose activity change, negative = inhibition, actives largely listed as inhibitors; 4.4% of 390,000 active; AID 504339, 2011; note: potency is the fitted concentration of half-maximal effect; % is set by controls: 0 for no effect and ±100 for the full control effect; nearly all actives have a fitted effect of over 50% in size
# The depositor's hits bear a star; u = inconclusive; x = no result shown; [ ] = remark or other dose. An excerpt weighted towards active compounds, which were near 12% of everything screened. Unless noted, calls come from the whole dose curve; as a rule, active = well fitted curve in the direction sought with a large enough effect; inconclusive = small, poorly fitted or top-dose-only effect, or another doubt; inactive = no such curve, though single readings can be large; an effect the other way counts as inactive or inconclusive.
SMILES,PLK1 PBD block,G9a inh,BAZ2B block,HP1b chromo inh,PI5P4Ka inh,JMJD2A Tudor inh
COc1cc(SC#N)ccc1N=Cc1c(C)[nH]n(-c2ccc(C)c(C)c2)c1=O,u,10µM*,-2%,-8%,-5,-19%
Cc1nc2cc(NC(=O)Nc3ccc(N4CCOCC4)cc3)ccc2n1C,-2%,8.9µM*,-22%,18%,x,-19%
Cc1ccc2[nH]c(=O)c(CN(CCCO)Cc3nnnn3Cc3ccccc3)cc2c1,x,x,x,6%[57 µM],x,-4%[57.1 µM]
Brc1ccc(-c2ccc(/C=N/Nc3nncc(-c4ccccc4)n3)o2)cc1,-5%,31%[59 µM],-10%,44%,-12,-14%
CCC(=O)Nc1cccc(-c2nc3ccccc3c(=O)o2)c1,-4%,-44%[59 µM],u,37%,-4,-1%
Cc1ccc(Nc2nc(NCc3ccco3)nc3nccnc23)cc1C,x,x,x,10%[57 µM],x,12%[57.1 µM]
COc1ccc(-c2nn(-c3ccccc3)cc2C=O)cc1[N+](=O)[O-],6%,-8%,-1%,33%,1,-11%
CCCCN(C)CCNC(=O)C1CCN(c2nc3ccc(CC)cc3s2)CC1,x,-42%[59 µM],-11%,2%,x,-27%
CCOc1cccc(-c2nnc3sc(C4CCCCC4)nn23)c1,u,35µM*,-5%,u,-6,-25%
COc1ccc(NC(=O)c2cc3cccc(OC)c3oc2=Nc2ccc(C(=O)O)cc2)cc1OC,-13%,40µM*,-32%,17%,0,-19%
COC(=O)c1ccc(C(=S)N2CCCCC2)cc1,-12%,21%[12.7 µM],-15%,26%,0,-5%
O=C(N/N=C/c1cc(Cl)cc([N+](=O)[O-])c1O)c1ccc2c(c1)OCO2,-14%,u,35µM*,-4%,-25,79µM*
Cc1c(NC(=O)c2cc(-n3cnnc3)ccc2Cl)cccc1-c1nc2ccccc2o1,-2%,2.5µM*,-5%,14%,5,-10%
Cc1cc(C(=O)NP(=O)(N2CCOCC2)N2CCOCC2)c(C)n1-c1ccc(N(C)C)cc1,-6%,22µM*,u,-12%,1,u
S=C(c1cn(Cc2ccc(Br)cc2)c2ccccc12)N1CCOCC1,30µM*,u,u,u,2,25µM*
COCCNC(=O)C1CC(c2ccccc2C(F)(F)F)=NO1 (stereo not drawn),-2%,-2%[2.33 µM],-6%,26%,-1,-15%
Cc1cc(C)nc(SCc2ccc(C(=O)N/N=C/c3ccco3)cc2)n1,-14%,40µM*,u,14%,-4,-28%
O=C1c2[nH]nc(-c3ccccc3O)c2C(c2ccc(F)cc2)N1Cc1ccco1 (stereo not drawn),-3%,-25%[12.7 µM],u,-14%,x,u
NS(=O)(=O)Nc1cccc2cccnc12,x,x,x,25%,x,-23%
COc1ccc(-n2cc(CN(C)C3CCOCC3)c(-c3cccc(F)c3)n2)cc1,24µM*,16%,-6%,-13%,3,-7%
CCN1C(=O)/C(=C2\SC(=S)N(NC(=O)c3cccnc3)C2=O)c2ccccc21,-2%,40µM*,u,-14%,-20,u
NNC(=S)Nc1c(Br)cc(F)cc1Br,-13%,35µM*,-6%,37%,-2,-24%
COc1ccccc1OCC(=O)Nc1sc2c(c1C(N)=O)CCC2,-18%,x,x,11%,u,u
Cc1ccccc1CC1SC(N=C(N)N)=NC1=O (stereo not drawn),-7%,-7%,3%,35%,2,u
CCOC(=O)c1sc(NC(=O)COC(=O)CNC(=O)C2CCCCC2)c(C(=O)OCC)c1C,-13%,3%,-2%,18%,-6,8%[57.1 µM]

# Compound activity from PubChem.
